{"source": "PubChem BioAssay (NCATS)", "key": {"[1]": {"target": "Calcium and integrin-binding protein 1 (Homo sapiens) (UniProt Q99828)", "sequence (Q99828 whole entry, looked up)": "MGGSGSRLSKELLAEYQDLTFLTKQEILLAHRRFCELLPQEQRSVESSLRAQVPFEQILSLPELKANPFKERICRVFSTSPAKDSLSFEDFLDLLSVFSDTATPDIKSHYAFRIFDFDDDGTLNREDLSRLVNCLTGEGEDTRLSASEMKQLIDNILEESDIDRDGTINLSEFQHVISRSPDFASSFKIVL", "assay": "Primary qHTS for Identification of Calcium Integrin Binding Protein 1 (CIB1) Competitor (AID 1508620); further: top concentration of the series differs between compounds", "settings": "CIB1-GST / FITC-alphaIIb peptide fluorescence polarization; series mostly up to 114 µM", "outline": "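Fluorescence polarization competition: GST-tagged CIB1 (1 uM final) preincubated with compound 15 min at room temperature, then FITC-labelled alphaIIb peptide (100 nM final) added. After 15 min at room temperature, polarization read at Ex 480/Em 540.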"}, "[2]": {"assay": "Primary qHTS for inhibitors of nuclear receptor binding SET domain protein 2 (NSD2) in an isogenic RCH-ACV NSD2 p.E1099K mutant (9B) (AID 1645876); further: nearly all actives have a fitted effect of over 70% in size; further: potency means the concentration at half of the fitted maximal effect", "settings": "RCH-ACV NSD2 E1099K (9B) viability, CellTiter-Glo, 72 h; series mostly up to 44.9 µM"}, "[3]": {"assay": "Primary qHTS for inhibitors of nuclear receptor binding SET domain protein 2 (NSD2) in an RCH-ACV wild type WT cells (2C) (AID 1645877); further: nearly all actives have a fitted effect of over 70% in size; further: potency means the concentration at half of the fitted maximal effect", "settings": "RCH-ACV NSD2 WT (2C) viability, CellTiter-Glo, 72 h; series mostly up to 44.9 µM"}}, "note": "Records with an inconclusive call do not appear. Where a call stands in place of a potency, no number is given. A number with no mark means an inactive call. Calls of active or inactive are those of the source. The call rests on the fitted dose curve; in most records, active means well fitted curve in the direction sought with a large enough effect; inconclusive means small, poorly fitted or top-dose-only effect, or another doubt; inactive means no such curve, though single readings can be large; an effect the other way counts as inactive or inconclusive.", "data": [{"smiles": "C=C(C(=O)O[C@H]1C/C(C)=C/CC/C(CO)=C/[C@H]2OC(=O)C(=C)[C@H]12)C(O)CO", "note": "(stereo partly drawn)", "values": [{"measurement": "Potency", "setting": "[1]", "result": "inactive"}, {"measurement": "Potency", "setting": "[2]", "result": "7.13 µM (active)"}, {"measurement": "Potency", "setting": "[3]", "result": "2.84 µM (active)"}]}, {"smiles": "CCN(CC)C(=O)c1ccc(Nc2nc(OCC3CCCCC3)c3[nH]cnc3n2)cc1", "values": [{"measurement": "Potency", "setting": "[1]", "result": "inactive"}, {"measurement": "Potency", "setting": "[2]", "result": "3.65 µM (active)"}, {"measurement": "Potency", "setting": "[3]", "result": "1.83 µM (active)"}]}, {"smiles": "C=C1C(=O)O[C@H]2C[C@@H](C)[C@@H]3CCC(=O)[C@@]3(C)C[C@H]12", "values": [{"measurement": "Potency", "setting": "[1]", "result": "inactive"}, {"measurement": "Potency", "setting": "[2]", "result": "3.65 µM (active)"}, {"measurement": "Potency", "setting": "[3]", "result": "3.65 µM (active)"}]}, {"smiles": "C=C1CC[C@@H]2[C@](C)(CO)[C@H](O)CC[C@@]2(C)[C@@H]1CC(=O)C1=CCOC1=O", "values": [{"measurement": "Potency", "setting": "[1]", "result": "inactive"}, {"measurement": "Potency", "setting": "[2]", "result": "inactive"}, {"measurement": "Potency", "setting": "[3]", "result": "inactive"}]}, {"smiles": "CCC(C)C1NC(=O)C(Cc2ccccc2)NC(=O)C(CCCCCC(=O)C(O)CO)NC(=O)C2CCCCN2C1=O", "note": "(stereo not drawn)", "values": [{"measurement": "Potency", "setting": "[1]", "result": "inactive"}, {"measurement": "Potency", "setting": "[2]", "result": "6.08 µM (active)"}, {"measurement": "Potency", "setting": "[3]", "result": "2.16 µM (active)"}]}, {"smiles": "O=C(/C=C/c1ccccc1O)O[C@@H]1O[C@H](CO)[C@@H](O)[C@H](O)[C@H]1O", "values": [{"measurement": "Potency", "setting": "[1]", "result": "inactive"}, {"measurement": "Potency", "setting": "[2]", "result": "inactive"}, {"measurement": "Potency", "setting": "[3]", "result": "inactive"}]}, {"smiles": "C=C(C)C(=O)O[C@H]1C[C@@](C)(O)C2(O)CCC(C)(/C=C3/OC(=O)C(COC)=C31)O2", "note": "(stereo partly drawn)", "values": [{"measurement": "Potency", "setting": "[1]", "result": "inactive"}, {"measurement": "Potency", "setting": "[2]", "result": "1.42 µM (active)"}, {"measurement": "Potency", "setting": "[3]", "result": "0.713 µM (active)"}]}, {"smiles": "C=CC(C)(C)C12CC3C(=O)N4C(CC5(C(C)(C)C=C)c6ccccc6NC45)C(=O)N3C1Nc1ccccc12", "note": "(stereo not drawn)", "values": [{"measurement": "Potency", "setting": "[1]", "result": "inactive"}, {"measurement": "Potency", "setting": "[2]", "result": "inactive"}, {"measurement": "Potency", "setting": "[3]", "result": "inactive"}]}, {"smiles": "C=C1C(=O)O[C@@H]2C[C@@]3(C)CCCC(=C)[C@]3(O)C[C@H]12", "values": [{"measurement": "Potency", "setting": "[1]", "result": "inactive"}, {"measurement": "Potency", "setting": "[2]", "result": "8.17 µM (active)"}, {"measurement": "Potency", "setting": "[3]", "result": "6.49 µM (active)"}]}, {"smiles": "COc1ccc(C2Oc3c(OC)cc(CCCO)cc3C2COC2OC(CO)C(O)C(O)C2O)cc1OC", "note": "(stereo not drawn)", "values": [{"measurement": "Potency", "setting": "[1]", "result": "inactive"}, {"measurement": "Potency", "setting": "[2]", "result": "inactive"}, {"measurement": "Potency", "setting": "[3]", "result": "inactive"}]}, {"smiles": "CC(=O)O[C@@H]1CC[C@@]2(C)[C@H](CC[C@@H]3[C@@H]2C[C@H](OC(C)=O)[C@]2(C)[C@@H](C(C)=O)CC[C@@H]32)C1", "values": [{"measurement": "Potency", "setting": "[1]", "result": "inactive"}, {"measurement": "Potency", "setting": "[2]", "result": "23 µM (active)"}, {"measurement": "Potency", "setting": "[3]", "result": "23 µM (active)"}]}, {"smiles": "C=C[C@@]12COC(=O)C(=C)[C@@H]1[C@@H](O)[C@H](C(=C)C(=O)OC)[C@@H](O)C2", "values": [{"measurement": "Potency", "setting": "[1]", "result": "inactive"}, {"measurement": "Potency", "setting": "[2]", "result": "inactive"}, {"measurement": "Potency", "setting": "[3]", "result": "inactive"}]}, {"smiles": "Nc1nc(Nc2ccc3c(c2)CCC(N2CCCC2)CC3)nn1-c1cc2c(nn1)-c1ccccc1CCC2", "note": "(stereo not drawn)", "values": [{"measurement": "Potency", "setting": "[1]", "result": "inactive"}, {"measurement": "Potency", "setting": "[2]", "result": "1.63 µM (active)"}, {"measurement": "Potency", "setting": "[3]", "result": "1.45 µM (active)"}]}, {"smiles": "COc1ccc(-c2ccccc2)cc1NS(=O)(=O)c1cc(Cl)cc(Cl)c1O", "values": [{"measurement": "Potency", "setting": "[1]", "result": "inactive"}, {"measurement": "Potency", "setting": "[2]", "result": "inactive"}, {"measurement": "Potency", "setting": "[3]", "result": "inactive"}]}, {"smiles": "C/C(=C/C=C\\C=C\\Cc1cnco1)[C@@H](O)C(C)(C)C(N)=O", "values": [{"measurement": "Potency", "setting": "[1]", "result": "inactive"}, {"measurement": "Potency", "setting": "[2]", "result": "inactive"}, {"measurement": "Potency", "setting": "[3]", "result": "inactive"}]}, {"smiles": "CN(CC1COCCO1)S(=O)(=O)Nc1ccc2ccc3ncc(-c4cnn(C)c4)cc3c(=O)c2c1", "note": "(stereo not drawn)", "values": [{"measurement": "Potency", "setting": "[1]", "result": "inactive"}, {"measurement": "Potency", "setting": "[2]", "result": "5.15 µM (active)"}, {"measurement": "Potency", "setting": "[3]", "result": "9.16 µM (active)"}]}, {"smiles": "C=C1C(=O)O[C@@H]2[C@H]1CC[C@H](C)[C@]1(CCC(=O)O1)C2(C)O", "note": "(stereo partly drawn)", "values": [{"measurement": "Potency", "setting": "[1]", "result": "inactive"}, {"measurement": "Potency", "setting": "[2]", "result": "20.5 µM (active)"}, {"measurement": "Potency", "setting": "[3]", "result": "14.5 µM (active)"}]}, {"smiles": "CC1(C)C2CCC(CO[C@@H]3O[C@H](CO[C@@H]4OC[C@](O)(CO)[C@H]4O)[C@@H](O)[C@H](O)[C@H]3O)C1C2", "note": "(stereo partly drawn)", "values": [{"measurement": "Potency", "setting": "[1]", "result": "inactive"}, {"measurement": "Potency", "setting": "[2]", "result": "inactive"}, {"measurement": "Potency", "setting": "[3]", "result": "inactive"}]}, {"smiles": "CC1CCCC(O)CC(=O)c2c(O)cc(O)cc2CC(=O)O1", "note": "(stereo not drawn)", "values": [{"measurement": "Potency", "setting": "[1]", "result": "inactive"}, {"measurement": "Potency", "setting": "[2]", "result": "8.01 µM (active)"}, {"measurement": "Potency", "setting": "[3]", "result": "5.05 µM (active)"}]}, {"smiles": "CO[C@H]1C[C@@H]2CC[C@@H](C)[C@@](O)(O2)C(=O)C(=O)N2CCCC[C@H]2C(=O)O[C@H]([C@@H](C)C[C@@H]2CC[C@@H](O)[C@H](OC)C2)CC(=O)[C@H](C)/C=C(\\C)[C@@H](O)[C@@H](OC)C(=O)[C@H](C)C[C@H](C)/C=C/C=C/C=C/1C", "values": [{"measurement": "Potency", "setting": "[1]", "result": "inactive"}, {"measurement": "Potency", "setting": "[3]", "result": "25.8 µM (active)"}]}, {"smiles": "C=C1C(=O)OC[C@@H]1C/C=C(\\C)CC1CC(C)C(=O)O1", "note": "(stereo partly drawn)", "values": [{"measurement": "Potency", "setting": "[1]", "result": "inactive"}, {"measurement": "Potency", "setting": "[3]", "result": "23 µM (active)"}]}, {"smiles": "CC(=O)c1c(C)cc2cccc(O)c2c1O[C@@H]1O[C@H](CO)[C@@H](O)[C@H](O)[C@H]1O", "values": [{"measurement": "Potency", "setting": "[1]", "result": "inactive"}, {"measurement": "Potency", "setting": "[3]", "result": "12.7 µM (active)"}]}]}
